Laboratory results published in PubChem BioAssay AID651616 (The Scripps Research Institute Molecular Screening Center, 2012).
Hit rate of the full screen: of about 5,600 compounds, about 4,400 (79%) were called active. So high a share suggests a set chosen from earlier hits. Only a sample is shown. Unmarked numbers belong to inactive results. No stated cut-off is given here; in the data, active means inhibition above about 27%; inactive means the rest.

target: Fructose-bisphosphate aldolase (Mycobacterium tuberculosis (strain ATCC 25618 / H37Rv)) (UniProt P9WQA3); test: M. tuberculosis aldolase blockers, biochemical, fluorescence, strain H37Rv, confirmation (AID 651616);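 further: 0% = vehicle wells and 100% = reference inhibitor wells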; conditions: purified M. tuberculosis FBA, fluorescence read-out, at 1 µM, hits give high values
Sequence (P9WQA3 whole entry, looked up): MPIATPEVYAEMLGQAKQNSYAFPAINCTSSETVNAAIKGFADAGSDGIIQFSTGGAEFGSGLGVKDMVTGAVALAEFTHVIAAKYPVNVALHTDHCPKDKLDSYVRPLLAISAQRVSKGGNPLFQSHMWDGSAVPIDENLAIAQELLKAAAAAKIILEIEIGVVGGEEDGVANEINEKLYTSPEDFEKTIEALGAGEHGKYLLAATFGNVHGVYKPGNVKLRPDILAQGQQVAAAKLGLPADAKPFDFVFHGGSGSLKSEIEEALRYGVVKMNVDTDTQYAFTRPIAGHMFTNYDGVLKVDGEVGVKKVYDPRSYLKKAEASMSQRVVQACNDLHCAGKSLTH

| SMILES | inhibition |
| --- | --- |
| COC(=O)c1cc(-c2cccs2)nc2ccccc12 | 136% (active) |
| CC1(C)Cc2c(C#N)c(SCc3nc4ccccc4[nH]3)nc(N3CCOCC3)c2CO1 | -3.68% |
| COc1ccc(NC(=O)N2CCC(Cc3ccccc3)CC2)cc1 | 40.8% (active) |
| Cc1ccsc1C(=O)N[C@@H](C)c1nnc2ccccn12 | 125% (active) |
| COc1cc2nc(N3CCN(C(=O)[C@@H]4CCCO4)CC3)nc(N)c2cc1OC | 109% (active) |
| CCc1cc(=O)oc2cc(C)cc(OCC(=O)N3CCC[C@@H]3C(=O)O)c12 | 83.3% (active) |
| O=C(NCCN1CCOCC1)c1ccc2c(c1)N(Cc1ccc(Cl)cc1)CCS2 | 56.6% (active) |
| O=C(c1cc(-c2ccc(Cl)s2)nc2ccccc12)N1CCOCC1 | 111% (active) |
| O=C(NCc1ccccc1)c1onc(CSc2nc3ccccc3[nH]2)c1C(=O)NCc1ccccc1 | 74.2% (active) |
| CS(=O)(=O)Nc1ccc(C2=NN(S(C)(=O)=O)C(c3cccs3)C2)cc1 (stereo not given) | 2.17% |
| CCOc1ccc2nc(NCCNS(=O)(=O)c3ccccc3)c(C#N)cc2c1 | 19.6% |
| CC[C@@H]1Cc2cc(O)ccc2C2=C1c1ccc(O)cc1C[C@H]2CC | 109% (active) |
| O=C(O)Cc1sc(-c2ccc(C(=O)O)cc2)nc1-c1ccccc1 | -7.84% |
| Cc1ccc2nc(-c3ccco3)c(Cc3cccc(Cl)c3)n2c1 | 94.1% (active) |
| COc1ccc(-c2cn3ccc(C)cc3n2)cc1 | 4.46% |
| O=c1oc2ccccc2cc1-c1cn(-c2ccccc2)c(=S)[nH]1 | 17.6% |
| Cc1ccc(C2Nc3cccc4cccc(c34)N2)cc1 | 177% (active) |
| O=C(NCCN1CCOCC1)c1cc(-c2cccs2)nc2ccccc12 | 8.64% |
| CCCCn1c(-c2cccc(C)c2)nc2cc3[nH]c(=O)c(C(C)C)nc3cc21 | 34.1% (active) |
| CNc1nc(-c2ccccc2)cc(-c2ccccc2)n1 | 76.6% (active) |
| Oc1ccccc1C1=NN(c2ccccc2)C(c2ccccc2)C1 (stereo not given) | 107% (active) |
| CCCS(=O)(=O)Nc1c(C(=O)O)[nH]c2ccccc12 | 54.9% (active) |
| CCOC(=O)NN1C(=O)c2ccccc2NC1c1cccc(O)c1 (stereo not given) | 136% (active) |
| Cc1nc(NCCN)c(C#N)c2c1COC(C)(C)C2 | 88.6% (active) |
| N#Cc1c(N)n(CCOC(=O)c2ccc(Cl)cc2)c2nc3ccccc3nc12 | 40.4% (active) |
| O=C(Nc1nncs1)c1ccccc1NS(=O)(=O)c1cccs1 | 141% (active) |
| CC(=O)Nc1ccc(-c2nc3ccccc3o2)cc1 | 8.14% |
| CC(=O)c1sc2nc(SCC(=O)N3CCCCC3)[nH]c(=O)c2c1C | 76.2% (active) |

| SMILES | inhibition |
| --- | --- |
| COc1cc(/C=C/c2ccc(/C=C/c3cc(OC)c(OC)c(OC)c3)cc2)cc(OC)c1OC | 27.4% (active) |
| C=CCc1c(C)nc2cc(-c3ccccc3)[nH]n2c1=O | 56.1% (active) |
| Cc1ccc(-c2nc3ccccc3c(=O)n2-c2ccc(Br)cn2)cc1 | 98.1% (active) |
| COc1ccc(C2CC(c3cccs3)=NN2c2ccccc2)cc1 (stereo not given) | 38.9% (active) |
| COc1ccc2c3c(c(=O)oc2c1OCC(=O)C(C)(C)C)CCCC3 | 60.2% (active) |
| COc1ccc(NC(=O)CN(C)C(=O)c2cc(-c3ccc(C)o3)nc3ccccc23)cc1 | 79.1% (active) |
| CCOC(=O)c1c(-c2ccccc2)oc2ccc(OCC(=O)NN)cc12 | 108% (active) |
| N#CC1(Nc2ccc3c4c(cccc24)CC3)CCCCC1 | 119% (active) |
| CC12CCC(C(=O)N3CCN(c4ncccn4)CC3)(c3nc4ccccc4nc31)C2(C)C (stereo not given) | 195% (active) |
| O=C(NCc1cccc(Cl)c1)C1=CC=CN2CCS(=O)(=O)N=C12 | 11.8% |
| CCc1c(C)c2ccc(OC3CCCCC3=O)cc2oc1=O (stereo not given) | 99.7% (active) |
| CCOC(=O)c1[nH]c2ccc(OC)cc2c1NC(=O)N1CCOCC1 | 130% (active) |
| CCCc1nc2oc3c(=O)[nH]cnc3c2c2c1COC(C)(C)C2 | 108% (active) |
| COc1ccccc1N1N=C(c2cccs2)CC1c1ccccc1 (stereo not given) | 46.8% (active) |
| Cc1cc(C)c2c(n1)sc1c(=O)n(-c3ccccc3)c(=O)[nH]c12 | 75.8% (active) |
| Cc1cc(C)cc(NC(=O)CSc2ccccc2)c1 | 86.7% (active) |
| COc1ccc2oc(=O)c(C(=O)N3CCCC3)cc2c1 | 113% (active) |
| Cc1ccn2c(c1)nc(=O)c1cc(S(=O)(=O)N3CCC(C)CC3)ccc12 | 5.35% |
| CCCCNc1c(-c2cccc(Sc3ccc(OC)cc3)c2)nc2ccccn12 | 35.1% (active) |
| O=C1NC(c2cccc(Cl)c2)Nc2ccccc21 (stereo not given) | 102% (active) |
| COc1ccc(-c2oc3ncnc(NCCCO)c3c2-c2ccc(OC)cc2)cc1 | 51.9% (active) |
| CN(C(=O)COc1ccccc1)c1nnc(-c2ccncc2)s1 | 830% [above what the read-out allows, likely interference] (active) |
| Nc1ccccc1C(=O)NC1CCCCNC1=O (stereo not given) | 151% (active) |
| CCC(=O)Nc1c(S(=O)(=O)c2ccccc2)c2nc3ccccc3nc2n1Cc1ccccc1 | 173% (active) |
| CC(OC(=O)c1ccccc1NCCO)C(=O)Nc1ccnn1C(C)C (stereo not given) | 81.6% (active) |
| CN(C)S(=O)(=O)c1ccc(N/C=C(\[N+](=O)[O-])S(=O)(=O)c2ccccc2)cc1 | 2.34% |
| CCOC(=O)c1[nH]c2ccc(OC)cc2c1NC(=O)CCN1CCN(Cc2ccccc2)CC1 | 3.58% |
